Each structure is given as a SMILES string. Calls of active or inactive are those of the source. Rule for the calls: active = hit-call score of the fitted dose curve at least 0.9, where 1 is the maximum; inactive = score below 0.9.

A short description of assay [1]: ATG_GLI_CIS: Attagene CIS-FACTORIAL HepG2 Assay for human Zinc Finger Protein GLI1 (AID 2282945). The conditions noted are these: HepG2, Attagene cis-factorial reporter mRNA, GLI element; actives raise or lower the signal. An outline of the steps:
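HepG2 cells transiently transfected with cis-promoter multiplexed reporter units report endogenous transcription factor activity. After 24 h chemical exposure, reporter mRNA was quantified by RT-PCR, 6-FAM labelling, HpaI digestion and capillary electrophoresis, with bidirectional fitting against DMSO.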

For assay [2], the target named is Bile acid receptor (Homo sapiens) (UniProt Q96RI1). In words: ATG_IR1_CIS: Attagene CIS-FACTORIAL HepG2 Assay for human Nuclear Receptor Subfamily 1 Group H Member 4 (NR1H4), IR1 submotif (AID 2282946). To be noted: IR1 reporter transcription, actives raise or lower the signal. An outline of the steps: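 Readout: reporter transcript levels by RT-PCR with fluorescent capillary electrophoresis, from HepG2 cells transiently transfected with multiplexed cis-regulated reporters and dosed 24 h. Gain- or loss-of-signal fitted versus DMSO negative control.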
Bile acid receptor (Homo sapiens), sequence (Q96RI1 whole entry, looked up): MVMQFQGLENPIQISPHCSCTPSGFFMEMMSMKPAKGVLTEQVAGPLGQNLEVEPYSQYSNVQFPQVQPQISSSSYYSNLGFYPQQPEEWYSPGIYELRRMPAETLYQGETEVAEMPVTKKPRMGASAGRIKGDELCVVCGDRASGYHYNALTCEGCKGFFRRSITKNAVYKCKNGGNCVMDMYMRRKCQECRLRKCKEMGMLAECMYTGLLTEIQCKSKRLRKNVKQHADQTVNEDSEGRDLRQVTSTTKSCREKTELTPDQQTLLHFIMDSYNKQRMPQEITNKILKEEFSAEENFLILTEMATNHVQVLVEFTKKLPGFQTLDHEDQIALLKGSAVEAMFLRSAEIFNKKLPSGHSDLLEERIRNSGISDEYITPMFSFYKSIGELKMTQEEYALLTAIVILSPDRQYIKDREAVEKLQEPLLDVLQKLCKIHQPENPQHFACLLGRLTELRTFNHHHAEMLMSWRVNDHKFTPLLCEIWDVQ

Assay [3] in a line: ATG_GRE_CIS: Attagene CIS-FACTORIAL HepG2 Assay for human Glucocorticoid Response Elements (GRE) (AID 2282947). To be noted: HepG2 GRE cis-reporter, Attagene multiplex mRNA; actives raise or lower the signal. An outline of the steps:
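Cells (HepG2) bearing transfected cis-promoter reporter transcription units were treated with chemical for 24 hours. Reporter mRNA was measured via RT-PCR with capillary electrophoresis, and activity was fitted in both directions relative to DMSO.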

A short description of assay [4]: ATG_ISRE_CIS: Attagene CIS-FACTORIAL HepG2 Assay for human Interferon Regulatory Factor 1 (IRF1) binding to an Interferon-Stimulated Response Element (ISRE) (AID 2282948). To be noted: HepG2 ISRE cis-reporter (Attagene), mRNA transcription readout; actives raise or lower the signal. In outline: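 Uses HepG2 liver cells transfected with cis-regulated reporters and measures mRNA 24 h post-dosing through RT-PCR, primer-extension labelling and capillary electrophoresis, with DMSO as negative control.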

A short description of assay [5]: ATG_M_06_CIS: Attagene CIS-FACTORIAL HepG2 Assay for M06 Transcription Factor (Internal Marker) (AID 2282950). To be noted: HepG2 Attagene CIS-FACTORIAL M06 internal marker reporter; actives raise or lower the signal. In outline: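 HepG2 cells transiently transfected with cis-regulated multiple reporter transcription units were exposed to chemical for 24 h; reporter mRNA was quantified by RT-PCR, 6-FAM primer labelling, HpaI digestion and capillary electrophoresis, fitted bidirectionally against DMSO.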

Assay [6] addresses Hypoxia-inducible factor 1-alpha (Homo sapiens) (UniProt Q16665). In words: ATG_HIF1a_CIS: Attagene CIS-FACTORIAL HepG2 Assay for human Hypoxia Inducible Factor 1 (HIF1A) (AID 2282951). The conditions noted are these: HepG2 Attagene cis-factorial HIF1a reporter transcription; actives raise or lower the signal. In outline: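 Endogenous-TF cis reporter readout, human HepG2 cells, 24 h incubation; mRNA detected via RT-PCR and capillary electrophoresis fluorescence; DMSO-normalised bidirectional fitting.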

Assay [7] has as its target Hepatocyte nuclear factor 6 (Homo sapiens) (UniProt Q9UBC0). In words: ATG_HNF6_CIS: Attagene CIS-FACTORIAL HepG2 Assay for human Hepatocyte Nuclear Factor 6 (HNF6) (AID 2282952). The conditions noted are these: HepG2 Attagene cis-factorial HNF6 reporter transcription; actives raise or lower the signal. In outline:
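Readout: fluorescent reporter-transcript fragments resolved by capillary electrophoresis after RT-PCR, reflecting endogenous factor activity in transfected HepG2. Exposure 24 h. Gain or loss of signal fitted bidirectionally against DMSO.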

A short description of assay [8]: ATG_MRE_CIS: Attagene CIS-FACTORIAL HepG2 Assay for human Metal Responsive Element (MRE) (AID 2282954). The conditions noted are these: HepG2 MRE cis-reporter transcription, Attagene multiplex; actives raise or lower the signal. An outline of the steps: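 Cells were transfected with cis-promoter reporter transcription units, then dosed for 24 h. RNA was reverse-transcribed, amplified, fluorescently labelled and resolved by capillary electrophoresis, and activity was fitted in both directions relative to DMSO.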

In assay [9] the target is Paired box protein Pax-6 (Homo sapiens) (UniProt P26367). In words: ATG_Pax6_CIS: Attagene CIS-FACTORIAL HepG2 Assay for human Paired Box 6 (PAX6) (AID 2282956). To be noted: HepG2 CIS-FACTORIAL PAX6 reporter transcription, RNA readout; actives raise or lower the signal. In outline:
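DMSO-referenced bidirectional fits of reporter mRNA fluorescence; HepG2 with transient cis-promoter MRTUs, 24 h post-dose, RT-PCR plus capillary electrophoresis detection.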

A short description of assay [10]: ATG_PXRE_CIS: Attagene CIS-FACTORIAL HepG2 Assay for human Pregnane X Receptor Element (PXRE) (AID 2282957). To be noted: HepG2 Attagene CIS-FACTORIAL PXRE reporter, mRNA; actives raise or lower the signal. An outline of the steps:
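Read-out: fluorescence of reporter-specific RT-PCR products resolved by capillary electrophoresis, fitted bidirectionally relative to DMSO. Human HepG2 liver cells carried transfected cis-promoter reporter units and were exposed to chemicals for 24 h.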

Assay [11] can be described thus: ATG_PPRE_CIS: Attagene CIS-FACTORIAL HepG2 Assay for human Peroxisome Proliferator-activated Response Element (PPRE) (AID 2282958). The conditions noted are these: HepG2 PPRE cis-element reporter, Attagene transcription factor profiling; actives raise or lower the signal. An outline of the steps: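 After human HepG2 hepatoma cells were transiently transfected with cis-promoter reporter constructs, they were exposed to test chemicals for 24 hours. Reporter RNA was then reverse-transcribed, PCR-amplified, FAM-labeled, HpaI-digested and quantified by capillary electrophoresis.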

The nature of assay [12]: ATG_RORE_CIS: Attagene CIS-FACTORIAL HepG2 Assay for human RAR-related Orphan Receptor Element (RORE) (AID 2282959). To be noted: HepG2 Attagene cis-factorial RORE reporter, mRNA; actives raise or lower the signal. In outline:
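Measured here: transcript induction of a cis-regulated reporter in HepG2 cells transiently transfected via FuGene 6. After 24 h, RNA was processed by RT-PCR and fluorescent capillary electrophoresis; DMSO defined baseline activity.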

The target of assay [13] is Transcription factor Sp1 (Homo sapiens) (UniProt P08047). The experiment in a line: ATG_Sp1_CIS: Attagene CIS-FACTORIAL HepG2 Assay for human Specificity Protein 1 (Sp1) (AID 2282961). To be noted: HepG2 Sp1 cis-reporter transcription, actives raise or lower the signal. An outline of the steps:
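After transient transfection of HepG2 cells with cis-promoter reporter units and 24 h chemical treatment, reporter transcripts were quantified by RT-PCR and capillary electrophoresis fluorescence. Gain- and loss-of-signal fitted against DMSO.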

The target in assay [14] is Signal transducer and activator of transcription 3 (Homo sapiens) (UniProt P40763). The experiment in a line: ATG_STAT3_CIS: Attagene CIS-FACTORIAL HepG2 Assay for human Signal Transducer and Activator of Transcription 3 (STAT3) (AID 2282963). The conditions noted are these: HepG2, Attagene cis-factorial STAT3 reporter transcription; actives raise or lower the signal. An outline of the steps: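 HepG2, MRTU-transfected, 24 h dosing. RNA → RT → PCR → FAM label → HpaI → CE. Bidirectional fit vs DMSO.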
Signal transducer and activator of transcription 3 (Homo sapiens), sequence (P40763 whole entry, looked up): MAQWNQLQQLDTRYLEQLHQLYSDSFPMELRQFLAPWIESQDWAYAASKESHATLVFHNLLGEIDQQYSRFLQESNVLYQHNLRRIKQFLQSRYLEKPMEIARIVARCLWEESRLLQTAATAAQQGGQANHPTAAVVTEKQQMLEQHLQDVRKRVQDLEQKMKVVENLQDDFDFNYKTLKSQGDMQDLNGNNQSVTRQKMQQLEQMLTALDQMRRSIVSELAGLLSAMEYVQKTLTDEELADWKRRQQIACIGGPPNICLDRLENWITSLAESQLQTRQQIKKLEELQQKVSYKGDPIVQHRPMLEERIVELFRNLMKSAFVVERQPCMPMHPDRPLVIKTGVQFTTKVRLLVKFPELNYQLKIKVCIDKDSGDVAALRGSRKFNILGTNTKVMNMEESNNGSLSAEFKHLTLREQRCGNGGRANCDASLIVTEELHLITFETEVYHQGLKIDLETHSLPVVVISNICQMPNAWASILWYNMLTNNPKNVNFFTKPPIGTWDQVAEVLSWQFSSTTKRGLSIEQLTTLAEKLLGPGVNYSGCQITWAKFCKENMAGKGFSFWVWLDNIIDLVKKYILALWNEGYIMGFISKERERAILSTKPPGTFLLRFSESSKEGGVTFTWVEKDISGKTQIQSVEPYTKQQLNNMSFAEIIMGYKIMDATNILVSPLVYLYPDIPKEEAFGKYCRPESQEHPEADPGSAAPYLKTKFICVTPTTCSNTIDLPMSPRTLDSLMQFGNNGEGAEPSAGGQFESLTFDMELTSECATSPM

Assay [15] in a line: ATG_TA_CIS: Attagene CIS-FACTORIAL HepG2 Assay for human TA Basal Promoter (AID 2282964). The conditions noted are these: HepG2 Attagene CIS-factorial TA basal promoter reporter; actives raise or lower the signal. An outline of the steps: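 HepG2 cells transiently transfected with multiplexed cis-promoter reporter units, dosed 24 h. Reporter mRNA measured by RT-PCR, 6-FAM labelling, HpaI digestion and capillary electrophoresis; bidirectional fit versus DMSO baseline, serving as background control.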

In assay [16] the target is Heat shock factor protein 1 (Homo sapiens) (UniProt Q00613). In words: ATG_HSE_CIS: Attagene CIS-FACTORIAL HepG2 Assay for human Heat Shock Transcription Factor 1 (HSE) (AID 2282953). The conditions noted are these: HepG2 HSE cis-reporter, Attagene RNA transcription; actives raise or lower the signal. An outline of the steps:
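HepG2 cells transiently transfected with multiple reporter transcription units under cis-regulatory promoter control, measuring endogenous transcription factor activity. After 24 h chemical exposure, reporter mRNA quantified by RT-PCR, fluorescent labelling, HpaI digestion and capillary electrophoresis; bidirectional fit versus DMSO.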

Assay [17] can be described thus: ATG_PBREM_CIS: Attagene CIS-FACTORIAL HepG2 Assay for human Phenobarbital-responsive Enhancer Module (PBREM) (AID 2282955). The conditions noted are these: HepG2 PBREM cis-reporter, Attagene multiplexed transcription; actives raise or lower the signal. In outline: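 Readout: reporter mRNA, fluorescent RT-PCR fragments separated by capillary electrophoresis. System: HepG2 transiently transfected with cis-regulated reporter units. Exposure: 24 h. Analysis: bidirectional, DMSO baseline.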

Assay [18] in a line: ATG_Sox_CIS: Attagene CIS-FACTORIAL HepG2 Assay for human SRY-box transcription factor (SOX) (AID 2282960). To be noted: HepG2 Attagene cis-factorial SOX reporter, mRNA; actives raise or lower the signal. In outline: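 Using transiently transfected HepG2 cells, reporter transcription driven by cis elements was assessed 24 h after dosing. Signal was fluorescence of capillary-separated RT-PCR products, with DMSO defining baseline activity.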

Assay [19] is described as follows: ATG_SREBP_CIS: Attagene CIS-FACTORIAL HepG2 Assay for human Sterol Regulatory Element Binding (SREBP) (AID 2282962). The conditions noted are these: HepG2 Attagene cis-factorial SREBP reporter, mRNA; actives raise or lower the signal. In outline: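 In this cis-format assay, HepG2 liver cells express reporters controlled by promoter elements responsive to native transcription factors. Exposure lasts 24 h; reporter mRNA fluorescence from capillary electrophoresis gives the signal, fitted bidirectionally against DMSO.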

Assay [20] is described as follows: ATG_M_32_CIS: Attagene CIS-FACTORIAL HepG2 Assay for M32 Transcription Factor (Internal Marker) (AID 2282949).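 Note: background control marker of the multiplexed CIS panel rather than a real target.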 To be noted: HepG2 Attagene cis-factorial M32 reporter, mRNA; actives raise or lower the signal. An outline of the steps:
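HepG2 transfectants (cis-regulated reporter transcription units) dosed 24 h. Reporter mRNA by RT-PCR plus CE, analysed as gain or loss relative to DMSO.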

Hypoxia-inducible factor 1-alpha (Homo sapiens), sequence (Q16665 whole entry, looked up): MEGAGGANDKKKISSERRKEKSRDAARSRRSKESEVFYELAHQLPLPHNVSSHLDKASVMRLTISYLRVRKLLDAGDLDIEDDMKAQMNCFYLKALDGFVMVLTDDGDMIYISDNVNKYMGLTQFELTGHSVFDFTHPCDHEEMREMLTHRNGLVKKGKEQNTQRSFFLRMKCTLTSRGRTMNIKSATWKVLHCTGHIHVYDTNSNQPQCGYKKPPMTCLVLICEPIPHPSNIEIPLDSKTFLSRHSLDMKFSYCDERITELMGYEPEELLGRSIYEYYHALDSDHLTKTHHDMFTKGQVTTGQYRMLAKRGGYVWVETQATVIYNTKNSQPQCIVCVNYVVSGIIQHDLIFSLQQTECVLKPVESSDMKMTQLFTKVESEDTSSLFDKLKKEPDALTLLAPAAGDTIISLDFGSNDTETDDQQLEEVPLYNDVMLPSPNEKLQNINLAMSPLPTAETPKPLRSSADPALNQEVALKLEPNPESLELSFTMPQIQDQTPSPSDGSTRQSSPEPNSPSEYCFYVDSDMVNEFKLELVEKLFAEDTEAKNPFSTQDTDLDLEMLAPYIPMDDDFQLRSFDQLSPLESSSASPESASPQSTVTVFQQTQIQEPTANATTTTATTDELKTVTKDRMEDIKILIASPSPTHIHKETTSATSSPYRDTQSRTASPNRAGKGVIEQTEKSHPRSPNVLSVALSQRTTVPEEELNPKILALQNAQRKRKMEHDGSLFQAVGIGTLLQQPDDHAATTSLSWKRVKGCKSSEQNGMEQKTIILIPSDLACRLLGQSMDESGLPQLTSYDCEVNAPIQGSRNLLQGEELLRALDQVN
Hepatocyte nuclear factor 6 (Homo sapiens), sequence (Q9UBC0 whole entry, looked up, the tested form may be a part): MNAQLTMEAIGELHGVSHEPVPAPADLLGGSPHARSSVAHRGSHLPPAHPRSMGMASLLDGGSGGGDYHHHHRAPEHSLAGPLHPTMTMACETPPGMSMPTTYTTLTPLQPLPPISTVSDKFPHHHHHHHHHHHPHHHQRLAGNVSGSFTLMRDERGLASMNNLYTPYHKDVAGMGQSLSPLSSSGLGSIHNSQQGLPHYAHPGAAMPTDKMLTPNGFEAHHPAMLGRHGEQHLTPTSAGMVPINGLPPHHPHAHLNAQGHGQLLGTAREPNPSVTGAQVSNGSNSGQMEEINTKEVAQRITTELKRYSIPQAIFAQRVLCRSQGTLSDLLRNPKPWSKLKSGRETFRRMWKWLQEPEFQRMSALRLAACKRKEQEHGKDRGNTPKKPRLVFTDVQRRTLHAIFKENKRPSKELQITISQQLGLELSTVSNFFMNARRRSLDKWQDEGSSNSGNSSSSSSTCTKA
Paired box protein Pax-6 (Homo sapiens), sequence (P26367 whole entry, looked up): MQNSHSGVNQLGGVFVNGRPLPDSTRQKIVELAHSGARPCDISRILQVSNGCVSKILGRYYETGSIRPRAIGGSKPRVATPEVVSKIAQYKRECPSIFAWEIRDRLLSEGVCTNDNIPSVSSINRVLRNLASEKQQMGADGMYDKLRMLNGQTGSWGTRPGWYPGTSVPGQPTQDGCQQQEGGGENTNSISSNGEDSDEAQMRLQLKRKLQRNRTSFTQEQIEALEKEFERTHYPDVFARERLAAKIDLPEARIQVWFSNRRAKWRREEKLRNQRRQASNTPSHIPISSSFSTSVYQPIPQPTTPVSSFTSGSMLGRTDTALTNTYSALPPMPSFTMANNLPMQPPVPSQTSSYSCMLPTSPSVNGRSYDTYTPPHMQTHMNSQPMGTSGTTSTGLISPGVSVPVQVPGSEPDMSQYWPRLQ
Transcription factor Sp1 (Homo sapiens), sequence (P08047 whole entry, looked up): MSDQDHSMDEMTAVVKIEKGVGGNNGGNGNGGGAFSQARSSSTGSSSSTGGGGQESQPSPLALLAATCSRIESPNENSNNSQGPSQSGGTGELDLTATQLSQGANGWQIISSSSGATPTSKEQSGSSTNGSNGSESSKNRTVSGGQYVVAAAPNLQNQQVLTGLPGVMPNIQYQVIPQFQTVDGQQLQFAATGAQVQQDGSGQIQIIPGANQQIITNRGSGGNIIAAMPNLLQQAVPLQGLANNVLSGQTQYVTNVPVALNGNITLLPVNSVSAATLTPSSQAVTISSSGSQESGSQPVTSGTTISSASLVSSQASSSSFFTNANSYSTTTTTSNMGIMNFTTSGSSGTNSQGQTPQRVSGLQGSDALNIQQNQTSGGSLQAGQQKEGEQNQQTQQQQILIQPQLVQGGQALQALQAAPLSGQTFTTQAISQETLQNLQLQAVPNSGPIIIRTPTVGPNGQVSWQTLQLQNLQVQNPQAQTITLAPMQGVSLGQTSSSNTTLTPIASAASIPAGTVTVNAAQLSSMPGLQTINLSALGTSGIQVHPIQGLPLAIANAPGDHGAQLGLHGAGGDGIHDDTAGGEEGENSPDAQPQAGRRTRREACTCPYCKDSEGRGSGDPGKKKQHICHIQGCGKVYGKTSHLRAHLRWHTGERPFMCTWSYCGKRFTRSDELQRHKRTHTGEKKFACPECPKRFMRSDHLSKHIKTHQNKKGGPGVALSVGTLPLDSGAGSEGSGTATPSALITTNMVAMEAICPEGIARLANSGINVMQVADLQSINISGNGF
Heat shock factor protein 1 (Homo sapiens), sequence (Q00613 whole entry, looked up): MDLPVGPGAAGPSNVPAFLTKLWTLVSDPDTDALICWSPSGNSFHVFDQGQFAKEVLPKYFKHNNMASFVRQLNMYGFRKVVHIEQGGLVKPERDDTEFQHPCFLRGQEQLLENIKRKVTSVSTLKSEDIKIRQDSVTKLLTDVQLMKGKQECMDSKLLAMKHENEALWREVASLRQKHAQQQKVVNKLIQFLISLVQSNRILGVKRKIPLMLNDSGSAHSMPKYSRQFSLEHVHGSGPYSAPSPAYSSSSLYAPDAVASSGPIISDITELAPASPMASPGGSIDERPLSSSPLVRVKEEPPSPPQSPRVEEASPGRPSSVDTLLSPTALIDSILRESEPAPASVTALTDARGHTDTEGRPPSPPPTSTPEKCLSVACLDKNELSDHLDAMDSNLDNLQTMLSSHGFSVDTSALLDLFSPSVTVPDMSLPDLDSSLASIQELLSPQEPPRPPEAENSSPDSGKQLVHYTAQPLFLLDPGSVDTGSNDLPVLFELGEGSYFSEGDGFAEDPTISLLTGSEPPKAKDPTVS

As a reminder, the AC50 is the concentration at which the activity in the assay is half-maximal. As for `CC(c1cc(C(C)(C)C)cc(C(C)(C)C)c1O)c1cc(C(C)(C)C)cc(C(C)(C)C)c1O`, the result in assay [1], in assay [3], in assay [4], in [5], in assay [6] and in assay [7] was inactive. Also, the result in [8], in assay [9], in [11], in [12], in assay [13] and in assay [14] was inactive. Moreover, the call in [15] was inactive. For the same molecule, the results for the AC50 in assay [2] and in [10] were 1.87 µM (active) and 0.078 µM (active), respectively.

`CCCCNC(=S)NCCCC`: the call in [1], in assay [2], in assay [3], in assay [4], in assay [5] and in assay [6] was inactive. For the same molecule, the call in [7], in assay [16], in assay [8], in assay [17], in assay [9] and in assay [12] was inactive. The call in assay [18], in assay [13], in assay [19], in assay [14] and in [15] was inactive. Besides, the AC50 in assay [10] is 38 µM (active).

For the molecule `CC(C)(C)C1CCC(=O)CC1`, the molecule was classed as inactive in assay [1], in assay [2], in assay [3], in assay [4], in [20] and in assay [6]. The molecule was classed as inactive in assay [7], in [8], in [9], in assay [10], in assay [11] and in assay [12]. For the same molecule, the molecule was called inactive in assay [18], in assay [13], in [19] and in assay [14]. Besides, the concentration at half-maximal activity (AC50) in assay [15] is 152 µM (active).

In the case of `O=C(O)c1cc(O)c2ccccc2c1O`, the AC50 in assay [1] is 33.4 µM (active); in [2], 33.4 µM (active); in assay [6], 48.9 µM (active); in [10], 0.944 µM (active); in assay [15], 60.2 µM (active). The molecule was called inactive in [4], in assay [20], in assay [5], in [7], in assay [16] and in [8]. Moreover, the result in [17], in assay [9], in assay [11], in assay [12], in assay [18] and in assay [13] was inactive. The molecule was classed as inactive in assay [19] and in [14].

The values above are taken from PubChem BioAssay (EPA / NIEHS).
